From PubChem BioAssay (NCI) come the findings set out here.

What all share (assay): NCI-60 one-dose screen, 48 h (100 = growth as untreated, 0 = no growth, -100 = all killed)
What all share (settings): 10 µM unless noted

Experiment [1] deals with NCI-H23 lung.
In experiment [2] the test system is NCI-H460 lung.
In experiment [3] the test system is 786-0 renal.
Experiment [4] has as its system DU-145 prostate.
Experiment [5] relates to MDA-MB-231 breast.
The test system of experiment [6] is SF-268 CNS.
The test system of experiment [7] is SF-539 CNS.
For experiment [8], the system named is M14 melanoma.
The test system of experiment [9] is SNB-75 CNS.
Experiment [10] deals with PC-3 prostate.
Experiment [11] deals with UACC-62 melanoma.
The test system of experiment [12] is ACHN renal.
The subject of experiment [13] is OVCAR-5 ovarian.
For experiment [14], the system named is OVCAR-3 ovarian.
In experiment [15] the test system is NCI/ADR-RES ovarian.
For experiment [16], the system named is SW-620 colon.
The subject of experiment [17] is HCT-116 colon.
For experiment [18], the system named is KM12 colon.
Experiment [19] has as its system SK-MEL-28 melanoma.
In experiment [20] the test system is MCF7 breast.

Compounds without any hit were thinned out: in the full panel of roughly 83,000, 20% have a hit.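 For each line, cells grew in 96-well plates with the test compound present at a single concentration for 48 hours.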 A number with no mark means an inactive call. The source made the active and inactive calls. Rule for the calls: active = growth percent below 10; inactive = the rest.

Consider `CCC[CH2][Sn]([CH2]CCC)([CH2]CCC)[O]C(=O)c1ccc(Cl)cc1Cl`, for which the growth is -65.5% (active) in experiment [1]; -78% (active) in [2]; -91.7% (active) in [3]; -98% (active) in experiment [4]; -88.2% (active) in experiment [5]; -95.5% (active) in experiment [6]. For the same molecule, the growth is -91.7% (active) in experiment [7]; -85.8% (active) in experiment [8]; -93.2% (active) in experiment [9]; -76.8% (active) in experiment [10]; -95.4% (active) in experiment [11]; -100% (active) in experiment [12]. Further, the growth was -95.1% (active) in experiment [13]; -98.3% (active) in experiment [14]; -68.6% (active) in experiment [15]; -71.7% (active) in experiment [16]; -87.6% (active) in experiment [17]; -92.4% (active) in experiment [18].

Consider `COc1cc(NCCCCCN=C(N)N)c2ncccc2c1`, for which the growth in experiment [1] was 4.89% (active); in experiment [2], 65.9%; in [3], 86.3%; in experiment [4], 103%; in experiment [5], 50.8%; in experiment [6] it was 3.28% (active). For the same molecule, the growth in [7] is 23.8%; in [8], 99.3%; in experiment [9], 47%; in experiment [10], 23.4%; in experiment [11], 89.3%; in experiment [19], 89.7%. Also, the growth is 105% in experiment [12]; 97.3% in [13]; 0.151% (active) in experiment [14]; 104% in experiment [15]; 58.9% in experiment [16]; -51.1% (active) in experiment [20]. For the same molecule, the growth in [17] was 6.08% (active); in [18] it was 32.6%.

With `CC(=O)O[C@H]1C[C@H](O[C@H]2[C@@H](O)C[C@H](O[C@H]3[C@@H](O)C[C@H](O[C@H]4CC[C@@]5(C)C(CCC6C5C[C@@H](O)[C@]5(C)[C@@H](C7=CC(=O)OC7)CC[C@]65O)C4)O[C@@H]3C)O[C@@H]2C)O[C@H](C)[C@H]1O[C@@H]1O[C@H](CO)[C@@H](O)[C@H](O)[C@H]1O` (stereo partly drawn), the growth is -64.1% (active) in experiment [1]; -88.3% (active) in experiment [2]; -91.2% (active) in experiment [3]; -100% (active) in experiment [4]; -46.2% (active) in experiment [5]; -100% (active) in experiment [6]. Besides, the growth in experiment [7] was -88% (active); in [8] it was -77% (active); in [9] it was -66.1% (active); in experiment [10], -6.71% (active); in [11], -94.3% (active); in experiment [19], -70.5% (active). Also, the growth was -59.1% (active) in experiment [12]; -86.1% (active) in experiment [13]; -100% (active) in experiment [14]; -69.5% (active) in [15]; -90.5% (active) in [16]; -53% (active) in [20]. The results for the growth in [17] and in experiment [18] were -90.5% (active) and -100% (active), respectively.

Regarding `N#[N+]c1nc2nc(N)[nH]c(=O)c2[nH]1`, the growth in experiment [1] was 103%; in experiment [2], 101%; in experiment [3], 102%; in experiment [4], 105%; in experiment [5], 107%; in experiment [6], 104%. Further, the growth is 101% in experiment [7]; 100% in experiment [8]; 92% in [9]; 96.8% in [10]; 97.7% in experiment [11]; 111% in [19]. Moreover, the growth is 99.6% in experiment [12]; 104% in experiment [13]; 113% in [14]; 101% in [15]; 97.9% in [16]; 90.7% in experiment [20]. The values for the growth in experiment [17] and in experiment [18] were 96.8% and 108%, respectively.

`ClCCN(CCCl)c1ccc(/C=C\c2ccnc3ccccc23)cc1`: the growth was 61.6% in experiment [1]; 56.3% in experiment [2]; 84.2% in [3]; 90.6% in experiment [4]; 92.2% in experiment [5]; 94.9% in experiment [6]. Further, the growth in experiment [7] is 92.5%; in experiment [8] it was 85.5%; in experiment [9], 84.6%; in [10], 55.5%; in experiment [11] it was 59.2%; in experiment [19] it was 98.1%. In addition, the growth is 76% in [12]; 119% in experiment [13]; 84% in experiment [14]; 80.4% in [15]; 77.2% in [16]; 61.5% in experiment [20]. In addition, the growth in experiment [17] is 52.2%; in [18] it was 83.1%.

For the molecule `Cc1nnc([S-])s1.[Au+].c1ccc([PH+](c2ccccc2)c2ccccc2)cc1`, the growth in experiment [1] is 12.2%; in experiment [2], 57.3%; in experiment [3], -29.7% (active); in experiment [4], 18.6%; in [5] it was 4.44% (active); in experiment [6], 7.17% (active). The growth in experiment [7] is -22.9% (active); in experiment [8], -2.48% (active); in experiment [9], -76.3% (active); in experiment [10], 15.4%; in experiment [11], -31% (active); in [19], -55.7% (active). In addition, the growth was -89.4% (active) in [12]; 63.6% in experiment [13]; -96.3% (active) in [14]; 63.4% in experiment [15]; -70.6% (active) in experiment [16]; -64.1% (active) in experiment [20]. Moreover, the growth was -60.1% (active) in experiment [17] and 49.1% in experiment [18].

On to `CC[C@]12C=CCN3CC[C@@]4(c5ccc(OC)cc5N(C)[C@H]4[C@@](O)(C(=O)OC)[C@@H]1OC(=O)CCCN1CCN(CCCC(=O)O[C@@H]4[C@]5(CC)C=CCN6CC[C@@]7(c8ccc(OC)cc8N(C)[C@H]7[C@@]4(O)C(=O)OC)[C@@H]65)CC1)[C@@H]32`, for which the growth in experiment [1] is -80.6% (active); in [2], -80.3% (active); in [3] it was -81.9% (active); in experiment [4], -90.6% (active); in experiment [5], -89.6% (active); in experiment [6], -82.6% (active). In addition, the growth in experiment [7] is -95.5% (active); in [8] it was -80.6% (active); in [9] it was -94.3% (active); in experiment [10] it was -80.3% (active); in experiment [11], -87.7% (active); in experiment [19], -91.6% (active). For the same molecule, the growth in experiment [12] is -83.3% (active); in experiment [13], -87.8% (active); in experiment [14], -85.2% (active); in [15], -40.6% (active); in [16], -81.9% (active); in experiment [20], -83.8% (active). Moreover, the figures for the growth in [17] and in experiment [18] were -84% (active) and -73.9% (active), respectively.

With `CCN1CC2(CN(CC)C1=S)C(=O)NC(=O)NC2=O`, the growth in [1] is 98.9%; in experiment [2], 100%; in experiment [3], 90.3%; in experiment [4] it was 97.6%; in experiment [5] it was 110%; in experiment [6] it was 95.1%. Besides, the growth in [7] is 107%; in [8], 88.9%; in experiment [9] it was 95.8%; in experiment [10] it was 85.7%; in [11] it was 101%; in [19], 105%. Also, the growth in [12] is 99%; in [13], 114%; in experiment [14] it was 107%; in [15] it was 97.4%; in experiment [16] it was 97.4%; in experiment [20], 92.5%. In addition, the growth in [17] was 97.3%; in experiment [18], 94.1%.
